Source: PubChem BioAssay AID463173 (ICCB-Longwood Screening Facility, Harvard Medical School, 2010)
The whole screen tested about 52,000 compounds, of which about 4,300 (8.3%) were called active. This excerpt belongs to a sample that is enriched for actives. A number with no mark means an inactive call. No stated cut-off is given here; in the data, active means survival mostly below about 52% (no sharp cut-off); inactive means mostly above about 56%.

Tested on: DeltatarO mutant
Assay: growth inhibition of S. aureus wild type versus tarO mutant, primary screen, teichoic acid synthesis inhibitors, RN4220, OD600 (AID 463173)
Conditions: OD600, 18 h, active compounds read low, screened at 18.75 µg/mL (by protocol)

Compound | survival
CC(C(=O)Nc1cc(C(F)(F)F)ccc1Cl)n1nnc2sc3c(c2c1=O)CCCC3 (stereo not given) | 53% (active)
COc1cccc(C(=O)N2c3cc(C)ccc3C(C)(c3ccccc3)CC2(C)C)c1 (stereo not given) | 1% (active)
CCC1CN(C(=O)N2CCC(C(=O)NCCN(CC)CC)CC2)c2cc(C)ccc2O1 (stereo not given) | 94%
COc1ccc(CCNC(=O)CSc2nc(-c3ccc(F)cc3)cc(C(F)(F)F)n2)cc1OC | 77%
COc1ccc(-n2c(-c3ccc(C)cc3)cc3c2CC(C)(C)CC3=O)cc1Cl | 80%
CCCCCOc1ccccc1CN1C(=O)C(=O)c2cc(C)ccc21 | 151%
COc1ccc(N2CCN(C(=O)CN3C(=O)CSc4c3c(C)nn4-c3ccccc3)CC2)cc1 | 79%
COc1ccccc1-c1nc(SCC(=O)c2ccc(Cl)cc2)n[nH]1 | 175%
Cc1cc(Nc2cc(Cl)ccc2C)n2nc(-c3ccccc3)nc2n1 | 49%
Cn1cnc(S(=O)(=O)N2CCC(C(=O)Nc3ccc(OC(F)(F)F)cc3)CC2)c1 | 92%
Cc1noc(/C=C/c2ccccc2F)c1S(=O)(=O)N1CCC(C(=O)NCc2ccco2)CC1 | 107%
COc1ccc(-c2nc3ccccc3s2)cc1NC(=O)COc1ccc(C)cc1 | 129%
Cc1sc2c(c1C)c(=O)n(CCc1ccccc1)c(=O)n2Cc1cccc(F)c1 | 16% (active)
CSc1ccc(CCNc2ncnc3onc(C)c23)cc1 | 98%
Cn1c(SCc2ccccc2Cl)nc(=O)c2c1NC(=O)CC2c1cc(F)ccc1F (stereo not given) | 45%
Cc1ccccc1C(=O)Nc1nc(-c2ccc(Br)cc2)ns1 | 49%
COc1ccc(CCNC(=O)c2c(O)nc3ccccn3c2=O)cc1 | 81%
Cc1ccc(OCC(=O)Nc2nnc(S(=O)(=O)N3CCCCCC3)s2)cc1 | 64%
Cc1ccc(CNc2oc(-c3ccc(COc4ccc(C)cc4)o3)nc2C#N)cc1 | 65%
COc1ccccc1CCNC(=O)CCn1c(=O)c2cccn2c2ccc(F)cc21 | 44% (active)
Cc1ccc(Cl)cc1NC(=O)c1csnn1 | 78%
O=C(Nc1ccccc1C(=O)OCc1cc(=O)n2ccsc2n1)c1ccc(Cl)cc1 | 76%
Nc1nonc1-c1nc2ccccc2n1CC(=O)Nc1cccc(C(F)(F)F)c1 | 95%
COc1ccc(S(=O)(=O)N2CCC(Oc3ccc(-n4cnnn4)cc3)CC2)cc1OC | 77%
COc1cc(OC)c(C2C=C(c3ccc(C)cc3)Nc3c(C(=O)Nc4ccccc4)cnn32)cc1OC (stereo not given) | 48%
